Source: PubChem (several laboratories)
Most compounds without a hit are left out; they make up all but 28% or so of the library.
CYP2C19 act: activators of human cytochrome P450 2C19 | recombinant CYP2C19, luciferin-H EGE luminescence; active compounds read high; 0 = fully inhibited enzyme, 1 = untreated enzyme | activation factor at 5 µM | 96,000 tested, under 10 active | AID 1025;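 active = activation factor of at least 2 at 5 µM in the primary screen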;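 note: 0 = wells with 2.5 mM tranylcypromine and 1 = vehicle-only wells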
PLK1 inh: blocks human PLK1 kinase activity; inhibition, % at 10 µM; recombinant PLK1 kinase, TR-FRET peptide phosphorylation; hit rate 0.53% among 97,000;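 active = inhibition of 50% or more in the single-concentration screen; inactive = inhibition below 50%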;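 note: 0% = DMSO max control and 100% = H-89 dihydrochloride min control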
CYP2C9 activ: increases human cytochrome P450 2C9 activity; P11712; recombinant CYP2C9, luciferin-H conversion, luminescence; active compounds read high; factor 1 = untreated enzyme, 0 = blocked; activation factor at 5 µM; hit rate 1.4% among 96,000;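 active = activation factor of 2 or more for CYP2C9 at a 5 µM dose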;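 note: 0 = sulfaphenazole-blocked wells and 1 = vehicle-only wells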
Target sequence (P11712 whole entry, looked up): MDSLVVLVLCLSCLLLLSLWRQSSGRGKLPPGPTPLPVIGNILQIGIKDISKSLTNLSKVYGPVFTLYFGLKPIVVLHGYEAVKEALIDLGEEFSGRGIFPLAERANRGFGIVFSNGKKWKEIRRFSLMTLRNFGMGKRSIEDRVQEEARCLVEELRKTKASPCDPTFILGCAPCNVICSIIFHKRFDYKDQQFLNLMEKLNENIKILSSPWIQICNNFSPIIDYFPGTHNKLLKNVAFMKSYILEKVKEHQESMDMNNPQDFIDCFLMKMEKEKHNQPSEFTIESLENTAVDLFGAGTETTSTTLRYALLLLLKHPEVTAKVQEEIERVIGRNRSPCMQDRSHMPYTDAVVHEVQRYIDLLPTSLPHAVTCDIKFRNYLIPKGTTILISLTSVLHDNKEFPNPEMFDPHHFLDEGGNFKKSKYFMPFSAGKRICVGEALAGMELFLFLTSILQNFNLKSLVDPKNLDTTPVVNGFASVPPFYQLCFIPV
Plk1 PBD FP: inhibitors of human Plk1 polo box domain binding | P53350 | AID 693 | inhibition, %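 (tested at about 20 µM)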 | Plk1 PBD phosphopeptide binding, fluorescence polarization | hit rate 0.13% among 97,000; in the data active = inhibition above about 34%, passing the limit was not always enough
CYP2C19 inhib: human CYP2C19 inhibition; inhibition, % at 5 µM; P33261; hit rate 21% among 96,000; CYP2C19 Supersomes, luciferin-H EGE luminescence, 30 min;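 active = CYP2C19 inhibition above a set limit at 5 µM in the primary screen, cut at about 50% in these data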;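 note: plate controls were negative control wells for no effect and 2.5 mM tranylcypromine positive control for full effect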
CYP2C9 inhib: blocks human cytochrome P450 2C9; CYP2C9 Supersomes, luciferin-H conversion, luminescence; inhibition, % at 5 µM; hit rate 20% among 96,000; AID 777;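 active = blocking of liver enzyme CYP2C9 beyond about 50% at 5 µM, limit read from the data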
Starred values were filed as active, the others as inactive.

COc1ccccc1NC(=O)c1cnc2n(c1=O)CCS2 was read as CYP2C19 act 1, PLK1 inh -4, CYP2C9 activ 1, Plk1 PBD FP -10, CYP2C19 inhib -2 and CYP2C9 inhib 0.
Screening CCOC(=O)N1CCC(NC(=O)c2cccc3c2C(=O)N(CCOC)C3)CC1 returned CYP2C19 act 0.7, PLK1 inh -3, CYP2C9 activ 0.1, Plk1 PBD FP 16, CYP2C19 inhib 34 and CYP2C9 inhib 88*.
`CCCC(=O)Nc1ccc(C(=O)NNC(=O)c2ccco2)cc1` gave CYP2C19 act 0.8, PLK1 inh -12, CYP2C9 activ 0.8, Plk1 PBD FP -19, CYP2C19 inhib 24 and CYP2C9 inhib 20.
`COCCN1C(=O)c2ccc(C(=O)Nc3nccs3)cc2C1=O` gave CYP2C19 act 0.9, PLK1 inh 1, CYP2C9 activ 1, Plk1 PBD FP 6, CYP2C19 inhib 7 and CYP2C9 inhib 0.
O=C(CSc1nnc(-c2ccc(OC(F)F)cc2)o1)NCc1cccs1 was read as CYP2C19 act 0.4, PLK1 inh -6, CYP2C9 activ 0.7, Plk1 PBD FP -43, CYP2C19 inhib 64* and CYP2C9 inhib 34.
`CC(C)(C)NC(=O)C(c1ccco1)N(Cc1ccc(F)cc1)C(=O)c1snc(C(N)=O)c1N` (stereo not given) gave CYP2C19 act 0.3, PLK1 inh 0, CYP2C9 activ 0.4, Plk1 PBD FP 6, CYP2C19 inhib 66* and CYP2C9 inhib 56*.
For CC1(C)Cc2ccccc2-c2nc(NCCO)n(-c3ccccc3)c(=O)c21 the results were CYP2C19 act 0.4, CYP2C9 activ 0.7, CYP2C19 inhib 61* and CYP2C9 inhib 35.
C=CCSc1nnc(-c2ccccc2NC(=O)CC)c(=O)[nH]1 was read as CYP2C19 act 1.1, PLK1 inh -9, CYP2C9 activ 0.5, Plk1 PBD FP 18, CYP2C19 inhib -5 and CYP2C9 inhib 52*.
For CCN(CC)C(=O)CSc1nc2ccccc2c(=O)n1-c1ccccc1OC the results were CYP2C19 act 0.8, PLK1 inh -11, CYP2C9 activ 0.5, Plk1 PBD FP -8, CYP2C19 inhib 19 and CYP2C9 inhib 53*.
For CCCSc1nc(C)c(CC(=O)O)c(=O)[nH]1 the results were CYP2C19 act 1, PLK1 inh 3, CYP2C9 activ 1, Plk1 PBD FP -3, CYP2C19 inhib -3 and CYP2C9 inhib -1.
`O=C(Nc1ccccc1N1CCN(C(=O)c2ccc(Cl)cc2)CC1)c1ccc(Br)cc1` gave CYP2C19 act 0.3, PLK1 inh -8, CYP2C9 activ 0.2, Plk1 PBD FP 6, CYP2C19 inhib 66* and CYP2C9 inhib 82*.
CCCc1nccn1S(=O)(=O)c1cc(OC)ccc1OC was read as CYP2C19 act 0.1, PLK1 inh -9, CYP2C9 activ 0.4, Plk1 PBD FP 6, CYP2C19 inhib 90* and CYP2C9 inhib 56*.
COCCNc1nc(C(C)(C)C)nc2c1nnn2Cc1ccccc1Cl was read as CYP2C19 act 0.9, PLK1 inh 2, CYP2C9 activ 0.9, Plk1 PBD FP -2, CYP2C19 inhib 7 and CYP2C9 inhib 5.
N/C(COc1cccc(Cl)c1)=N\NS(=O)(=O)c1ccccc1 was read as CYP2C19 act 0.7, PLK1 inh -11, CYP2C9 activ 1, Plk1 PBD FP 15, CYP2C19 inhib 31 and CYP2C9 inhib 4.
Screening CC(=O)Nc1ccc(C(=O)CSc2nnnn2C(C)C)cc1 returned CYP2C19 act 0.5, CYP2C9 activ 0.7, CYP2C19 inhib 48 and CYP2C9 inhib 27.
COc1ccc(C)cc1Nc1cc(C)nc2nc(C)nn12 was read as CYP2C19 act 0.9, CYP2C9 activ 0.9, CYP2C19 inhib 9 and CYP2C9 inhib 7.
COC(=O)CCCC[C@@H]1SC[C@@H](NC(=O)OC)[C@@H]1NC(=O)OC was read as PLK1 inh -3 and Plk1 PBD FP 1.
For CC1CC1C(=O)OCc1cc(=O)n2cc(Br)ccc2n1 (stereo not given) the results were CYP2C19 act 0.4, PLK1 inh -18, CYP2C9 activ 0.6, Plk1 PBD FP 38, CYP2C19 inhib 63* and CYP2C9 inhib 36.
CCN1CCN(c2nc(-c3ccncc3)nc3ccccc23)CC1 was read as CYP2C19 act 0.5, PLK1 inh 12, CYP2C9 activ 0.7, Plk1 PBD FP -13, CYP2C19 inhib 51* and CYP2C9 inhib 30.
CCc1nc(SCC(=O)NCc2ccco2)c2c3c(sc2n1)CCCC3 was read as CYP2C19 act 0.4, PLK1 inh -29, CYP2C9 activ 0.1, Plk1 PBD FP 19, CYP2C19 inhib 63* and CYP2C9 inhib 86*.
For C(=C\c1ccccc1)/CSc1nnc(-c2ccccc2)n1Cc1ccco1 the results were CYP2C19 act 0.5, PLK1 inh -13, CYP2C9 activ 0.5, Plk1 PBD FP 11, CYP2C19 inhib 47 and CYP2C9 inhib 49.
Screening CCN(CC)S(=O)(=O)c1ccc(-c2nnc(SCC(=O)Nc3ccc(OC)c(OC)c3)o2)cc1 returned CYP2C19 act 0.8, PLK1 inh -3, CYP2C9 activ 0.3, Plk1 PBD FP -33, CYP2C19 inhib 21 and CYP2C9 inhib 70*.
Screening O=C(CCc1nc2ccccc2[nH]c1=O)OCC(=O)c1ccc(Cl)cc1 returned PLK1 inh -7 and Plk1 PBD FP -17.
CC1(C)Oc2ccc3ccc(=O)oc3c2/C(=C/NCCN/C=C2\C(=O)C(C)(C)Oc3ccc4ccc(=O)oc4c32)C1=O was read as CYP2C19 act 0.8, PLK1 inh -2, CYP2C9 activ 1, Plk1 PBD FP -21, CYP2C19 inhib 20 and CYP2C9 inhib 1.
For CCn1c2ccccc2c2cc(/C=N/n3cnnc3)ccc21 the results were CYP2C19 act 0, PLK1 inh -13, CYP2C9 activ 0.3, Plk1 PBD FP -17, CYP2C19 inhib 97* and CYP2C9 inhib 74*.
For CCOC(=O)c1c(C)c(-c2ccccc2)n(CC(=O)N2CCN(C)CC2)c1C the results were CYP2C19 act 0.9, PLK1 inh -3, CYP2C9 activ 1.1, Plk1 PBD FP 0, CYP2C19 inhib 14 and CYP2C9 inhib -9.
`CCOc1ccc(C(=O)Nc2nncs2)cc1OCC` gave CYP2C19 act 1.1, PLK1 inh 0, CYP2C9 activ 1.1, Plk1 PBD FP -26, CYP2C19 inhib -10 and CYP2C9 inhib -15.
Screening FC(F)(F)c1cc(-c2ccco2)nc(NCc2ccccc2)n1 returned CYP2C19 act 0.9, PLK1 inh -5, CYP2C9 activ 0.6, Plk1 PBD FP 1, CYP2C19 inhib 14 and CYP2C9 inhib 36.
Screening COc1cccc(Nc2nnc(SCC(=O)N(CC(C)C)CC(C)C)s2)c1 returned CYP2C19 act 0.7, PLK1 inh -8, CYP2C9 activ 0.6, Plk1 PBD FP -7, CYP2C19 inhib 32 and CYP2C9 inhib 37.
For CCOC(=O)N1CCC(c2cc(=O)n3[nH]c(C)c(-c4ccc(F)cc4)c3n2)CC1 the results were CYP2C19 act 0.7, PLK1 inh -15, CYP2C9 activ 0.3, Plk1 PBD FP 4, CYP2C19 inhib 33 and CYP2C9 inhib 68*.
O=C(N/N=C/c1cccc(C(F)(F)F)c1)C1CCN(c2ncc(C(F)(F)F)cc2Cl)CC1 was read as CYP2C19 act 1.1, PLK1 inh -14, CYP2C9 activ 1.6, Plk1 PBD FP 20, CYP2C19 inhib -11 and CYP2C9 inhib -61.
CC(C)N(C(=O)CSc1nn2c(=O)c(C(C)(C)C)nnc2s1)c1ccccc1 was read as CYP2C19 act 0.1, PLK1 inh 3, CYP2C9 activ 0.1, Plk1 PBD FP 3, CYP2C19 inhib 88* and CYP2C9 inhib 89*.
